Bioassay records (PubChem)
rCAG binder: molecules binding r(CAG) RNA repeats; inhibition, % at 3 µM; 370,000 tested, 1.3% active; r(CAG) RNA repeat, TO-PRO-1 dye displacement fluorescence;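 active = inhibition above the plate cutoff, the mean of all test compounds on that plate plus 3 SD, cut at about 35% in these data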;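 also: higher means more dye released from RNA so lower well fluorescence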
MsrA inh: inhibitors of bovine MsrA; purified bovine MsrA, absorbance read-out; inhibition, % at 15.5 µM; 360,000 tested, 0.75% active; in the data active = inhibition above about 4.5%
HGIII-sPLA2 inh: Blocks human group III sPLA2 activity | Q9NZ20 | QFRET BODIPY PC-A2 liposome hydrolysis, fluorescence | inhibition, % at 12.2 µM | 370,000 tested, 0.56% active;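 active = inhibition above mean plus 3 SD of compounds lying within the high and low control bounds, cut at about 19% in these data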
Target sequence (Q9NZ20 whole entry, looked up): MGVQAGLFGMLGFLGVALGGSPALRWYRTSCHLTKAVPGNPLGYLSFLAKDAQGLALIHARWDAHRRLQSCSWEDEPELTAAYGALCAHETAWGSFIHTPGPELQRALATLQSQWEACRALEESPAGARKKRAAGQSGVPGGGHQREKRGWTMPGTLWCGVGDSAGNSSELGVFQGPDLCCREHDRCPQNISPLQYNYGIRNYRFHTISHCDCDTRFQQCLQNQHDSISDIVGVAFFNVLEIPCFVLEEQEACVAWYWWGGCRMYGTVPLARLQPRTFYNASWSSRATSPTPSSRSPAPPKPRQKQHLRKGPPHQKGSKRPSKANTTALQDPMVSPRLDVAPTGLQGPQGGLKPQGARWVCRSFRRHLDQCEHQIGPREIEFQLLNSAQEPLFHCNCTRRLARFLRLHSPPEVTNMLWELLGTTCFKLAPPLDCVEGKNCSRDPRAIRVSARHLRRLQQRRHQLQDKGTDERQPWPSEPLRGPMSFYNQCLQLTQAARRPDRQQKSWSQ
bovine MsrA act: activates bovine MsrA enzyme; AID 602163; activation, % at 10.6 µM; 360,000 tested, 0.3% active; purified bovine MsrA, absorbance read-out; in the data active = activation above about 7.5%
hGIII sPLA2 conf: human GIII-sPLA2 inhibition, confirmation; recombinant hGIII-sPLA2, BODIPY PC-A2 QFRET fluorescence; inhibition, % at 12.2 µM; shares compounds with HGIII-sPLA2 inh; 2,000 tested, 34% active;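 active = mean inhibition across triplicates above the hit cutoff set in the earlier primary screen, cut at about 19% in these data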
535nm interf: optically interferes with 535nm fluorescence in sPLA2 counter-screen | BODIPY FL product fluorescence interference, QFRET | shares compounds with HGIII-sPLA2 inh | inhibition, % at 12.2 µM | 2,000 tested, 8.5% active;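 active = average inhibition above the solvent-only control mean plus 3 SD, cut at about 6% in these data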
535nm interf DR: 535nm optical interference dose response, HGIII-sPLA2 counter-screen | shares compounds with HGIII-sPLA2 inh | BODIPY FL product fluorescence interference, cell-free | IC50, µM | 240 tested, under 10 active;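 active = IC50 at or below 10 µM; inactive = IC50 above 10 µM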
A number is an active result; 0 = inactive; - = no result given. Only some compounds are listed: those with a hit (about 2.8% of all), similar ones and a draw of the others.

SMILES	rCAG binder	MsrA inh	HGIII-sPLA2 inh	bovine MsrA act	hGIII sPLA2 conf	535nm interf	others
CC(c1ccccc1)n1c(-c2ccccc2F)n[nH]c1=S (stereo not drawn)	0	0	24	0	0	0
COc1cccc(/C=C/C(=O)OCC(=O)N2c3ccccc3CC2C)c1 (stereo not drawn)	0	0	0	0	-	-
O=C(N/N=C/c1cnc(N2CCCCC2)s1)c1ccc(Cl)cc1	0	0	0	0	-	-
Nc1ccccc1-n1nc2ccc3ccccc3c2n1	0	0	0	0	-	-
C=CCSc1nc2sc(C)c(C)c2c(=O)[nH]1	0	0	0	0	-	-
O=C(O)c1ccc(C=C(c2nc3ccccc3s2)c2nc3ccccc3s2)cc1	0	0	0	0	-	-
CCOc1ccc(/C=N/NC(=O)C(=O)NCc2ccco2)cc1	0	0	20	0	0	0
COC(=O)C1=C(C)NC(C)=C(C(=O)OC)C1c1ccccn1	0	0	22	0	0	0
CC(C)(C)C(=O)C[n+]1ccc(C(N)=O)cc1	0	0	26	0	0	0
O=C(COc1nsnc1N1CCOCC1)N/N=C/c1ccccc1O	0	0	0	0	-	-
CC1(C(=O)NC(=S)NNC(=O)c2ccncc2)CCCCC1	0	0	26	0	20	0
COc1ccc2c(c1)c[n+](C)c1c3cc(OC)c(OC)cc3ccc21	0	0	27	0	36	0	535nm interf DR=0
CCc1c(O)nc(SCC(=O)Nc2c(C)cccc2C)n(-c2ccc(F)cc2)c1=O	0	0	0	0	-	-
CCCCCCCC/C=C\CCCCCCCC(=O)NCCO	0	0	0	0	-	-
O=C(NC(=O)c1c(F)cccc1F)O/N=C1\CCCc2occc21	0	0	0	0	-	-
CCOC(=O)c1ccc2c(c1)C(=O)N(C1CCCCC1)C2=O	0	0	20	0	0	0
O=C(O)CC1(CC(=O)NCc2cc(F)cc3c2OCOC3)CCCCC1	0	0	20	0	0	0
COc1ccc(-n2nc3c(c2NC(=O)CCCl)CSC3)cc1	0	0	0	0	-	-
Cc1nc(N2CCC(C)CC2)c2c(C)c(C(=O)Nc3cccc(C(F)(F)F)c3)sc2n1	0	0	0	0	-	-
Cc1cc(C(=O)NNC(=S)NC(=O)/C=C/c2ccccc2Cl)n[nH]1	0	0	26	0	42	0	535nm interf DR=0
CNC(=S)NNC(=O)c1c(C)nc2cc(C)ccn12	0	0	19	0	0	0
CCOc1cc(/C=N/NC(=O)COc2ccccc2C)ccc1OC(=O)c1cccs1	0	0	0	0	-	-
O=C(NNc1nc(-c2ccc(Cl)cc2)cs1)c1ccco1	0	0	45	0	38	11
COC(=O)C1(C(=O)OC)C(C(=O)c2ccccc2)C1c1ccccc1 (stereo not drawn)	0	0	0	0	-	-
O=C(NNc1nc(-c2ccccc2)cs1)c1ccco1	0	0	27	0	29	0	535nm interf DR=0
SMILES	rCAG binder	MsrA inh	HGIII-sPLA2 inh	bovine MsrA act	hGIII sPLA2 conf	535nm interf	others
CCOC(=O)c1c(C)[nH]c(C(=O)N/N=C/c2cc([N+](=O)[O-])ccc2O)c1C	0	0	24	0	0	6.1
O=C(c1cc(COc2ccc3ncccc3c2)on1)N1CCC[C@H]1CO	0	0	0	0	-	-
COc1ccc(C(=O)Nc2nnc(S(=O)(=O)N(C)Cc3ccc(F)cc3)s2)cc1OC	0	0	0	0	-	-
O=C1c2ccccc2C(=O)c2c1cccc2N1CCOCC1	0	0	22	0	32	0	535nm interf DR=0
CN(C)c1nc(Oc2ccc(C(=O)OCC(=O)Nc3ccccc3)cc2)nc(N(C)C)n1	0	0	0	0	-	-
COc1cccc(NC(=S)NNC(=O)c2ccccc2OC(F)F)c1	0	0	25	0	31	0
Cc1ccc(-n2c(O)c(C=NC3CCS(=O)(=O)C3)c3ccccc3c2=O)cc1C (stereo not drawn)	0	0	0	0	-	-
OCCC1CN(Cc2nc3c(s2)CCCC3)CCN1Cc1ccsc1 (stereo not drawn)	0	0	0	0	-	-
O=S(=O)(NNc1ncc(C(F)(F)F)cc1Cl)c1ccc(F)cc1F	0	0	27	0	30	29
O=C(NNC(=S)NC(=O)C12CC3CC(CC(C3)C1)C2)c1ccncc1	0	0	24	0	31	0	535nm interf DR=0
CCC1(c2ccccc2)NC(=S)N(c2cccc(C)c2C)N1 (stereo not drawn)	0	0	20	0	22	0
